The record followed here is PubChem BioAssay (NCATS).

Records with an inconclusive call do not appear. The source made the active and inactive calls. Calls come from the whole dose curve; as a rule, active = well fitted cell-killing curve with a large enough effect; inconclusive = small, poorly fitted or top-dose-only effect, or effect the other way; inactive = no such curve, though single readings can be large or run the other way.

Assay [1] in a line: Quantitative High-Throughput drug screen in 47 multiple myeloma cell lines against the NCATS MIPE library collection: FR4_PLB cell viability assay (AID 1918924; note: nearly all actives have a fitted effect of over 35% in size; note: potency is the fitted concentration of half-maximal effect). A digest of the protocol:
(§1)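 Relative luminescence from CellTiter-Glo served as the viability signal, referenced to DMSO-treated (100%) and cell-free medium (0%) controls. Treatment lasted 48 hours at 37C with 500 cells per well.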

Assay [2] is described as follows: Quantitative High-Throughput drug screen in 47 multiple myeloma cell lines against the NCATS MIPE library collection: Delta47_JCRB cell viability assay (AID 1918925; note: nearly all actives have a fitted effect of over 45% in size; note: potency is the fitted concentration of half-maximal effect;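 for viability (% of DMSO): 0% = media-only wells and 100% = DMSO-only wells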). The method, boiled down: as §1
Assay [3] can be described thus: Quantitative High-Throughput drug screen in 47 multiple myeloma cell lines against the NCATS MIPE library collection: EJM_DSMZ cell viability assay (AID 1918926; note: nearly all actives have a fitted effect of over 30% in size; note: potency is the fitted concentration of half-maximal effect). The method, boiled down: as §1
The nature of assay [4]: Quantitative High-Throughput drug screen in 47 multiple myeloma cell lines against the NCATS MIPE library collection: ARP1_JJKsccF8 cell viability assay (AID 1918928; note: nearly all actives have a fitted effect of over 40% in size; note: potency is the fitted concentration of half-maximal effect). A digest of the protocol:
(§2)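 Each line was plated at 500 cells/well and treated 48 h with library drugs. Viability came from CellTiter-Glo luminescence relative to DMSO and cell-free medium controls.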

Assay [5] is described as follows: Quantitative High-Throughput drug screen in 47 multiple myeloma cell lines against the NCATS MIPE library collection: Karpas620_DSMZ cell viability assay (AID 1918959).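 Note: 100% = DMSO-only wells and 0% = cell-free media-only wells; nearly all actives have a fitted effect of over 30% in size.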 A digest of the protocol: as §1
Assay [6] can be described thus: Quantitative High-Throughput drug screen in 47 multiple myeloma cell lines against the NCATS MIPE library collection: KMM1_JCRB cell viability assay (AID 1918960). Note: nearly all actives have a fitted effect of over 30% in size. Note: potency is the fitted concentration of half-maximal effect. The method, boiled down:
as §2

Assay [7] can be described thus: Quantitative High-Throughput drug screen in 47 multiple myeloma cell lines against the NCATS MIPE library collection: ARD_JJKsccE7 cell viability assay (AID 1918929; note: potency is the fitted concentration of half-maximal effect;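 for viability: 100% = DMSO-only wells and 0% = media-only wells without cells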). A digest of the protocol:
as §1

Assay [8] can be described thus: Quantitative High-Throughput drug screen in 47 multiple myeloma cell lines against the NCATS MIPE library collection: Karpas417_ECACC cell viability assay (AID 1918961).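 Note: 100% = DMSO only wells and 0% = media only wells without cells.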 The conditions noted are these: Karpas417 myeloma viability, CellTiter-Glo ATP luminescence, 48 h; viability (% of DMSO): at 45.8 µM (top of the series). The method, boiled down: as §1
A general note: Cellular ATP, detected with luciferase, serves as a proxy for viable cell number.

The nature of assay [9]: Quantitative High-Throughput drug screen in 47 multiple myeloma cell lines against the NCATS MIPE library collection: AMO1_DSMZ cell viability assay (AID 1918927; note: nearly all actives have a fitted effect of over 30% in size; note: potency is the fitted concentration of half-maximal effect). The method, boiled down:
as §1

In the case of `CC[C@H]1OC(=O)[C@H](C)[C@@H](O[C@H]2C[C@@](C)(OC)[C@@H](O)[C@H](C)O2)[C@H](C)[C@@H](O[C@@H]2O[C@H](C)C[C@H](N(C)C)[C@H]2O)[C@](C)(O)C[C@H](C)C(=NOCOCCOC)[C@H](C)[C@@H](O)[C@]1(C)O`, the Potency entry in assay [1], in assay [2], in assay [3], in assay [4], in assay [5] and in assay [6] was “inactive” throughout.

Take `O=c1[nH]c(=O)n([C@H]2C[C@@H](O)[C@@H](CO)O2)cc1I`: the Potency result in assay [1], in assay [2], in assay [3], in assay [4] and in assay [8] was “inactive” throughout. Also, the Potency in assay [7] is 3.32 µM (active).

As to `COc1c(C)c2c(c(O)c1CC=C(C)CCC(=O)OCCN1CCOCC1)C(=O)OC2`, the Potency in assay [1] was 5.26 µM (active); in assay [9], 0.372 µM (active); in assay [7], 1.18 µM (active). For the same compound, the Potency entry in [2] and in assay [3] was “inactive” each time.

In the case of `O=C1CN2Cc3c(ccc(Cl)c3Cl)N=C2N1`, the Potency result in [1], in assay [3], in assay [9], in [7], in assay [5] and in [6] was “inactive” throughout. The Potency in assay [2] was 29.6 µM (active).

For the compound `COc1cccc(OC)c1-c1cc(C(=O)NC2(C(=O)O)C3CC4CC(C3)CC2C4)nn1-c1ccnc2cc(Cl)ccc12` (stereo unspecified), the Potency result in assay [1], in assay [2], in [3], in assay [9], in [5] and in [6] was “inactive” each time.

With `NC(=O)c1ncn([C@@H]2O[C@H](CO)[C@@H](O)[C@@H]2O)n1`, the Potency result in assay [1], in [2], in assay [3], in assay [7] and in assay [5] was “inactive” in each case.

As for `CC(=O)O[C@]1(C(C)=O)CC[C@H]2[C@@H]3C=C(Cl)C4=CC(=O)[C@@H]5C[C@H]5[C@]4(C)[C@@H]3CC[C@@]21C`, the Potency result in [1] was “inactive”. In addition, the Potency in assay [2] was 8.33 µM (active); in assay [3], 11.8 µM (active); in assay [9], 10.5 µM (active); in assay [7] it was 23.5 µM (active); in [6], 18.7 µM (active). For the same compound, the viability (% of DMSO) in [8] was 112% (active).

For the compound `COc1cc2c(cc1Cc1cccc(Cl)c1F)c(=O)c(C(=O)O)cn2[C@H](CO)C(C)C`, the Potency was 20.9 µM (active) in assay [1], 20.9 µM (active) in [2], 20.9 µM (active) in assay [3] and 16.6 µM (active) in [4].

`OC1CCC(Nc2ncc3nc(Nc4c(F)cc(F)cc4F)n([C@@H]4CCOC4)c3n2)CC1` (stereo partly specified): the Potency entry in [1] and in assay [5] was “inactive” throughout. Further, the Potency is 8.33 µM (active) in assay [2]; 0.0012 µM (active) in assay [3]; 16.6 µM (active) in [9]; 33.2 µM (active) in [4]; 11.8 µM (active) in assay [6].

Regarding `C[C@]12CCC3=C4CCC(=O)C=C4CC[C@@H]3[C@H]1CC[C@@]2(O)CC#N`, the Potency result in assay [1], in [2], in assay [3] and in assay [4] was “inactive” throughout.

For `Cc1cnc(-c2cc(N3CCN(C(=O)CCS(C)(=O)=O)CC3)ncc2Cl)c(C)c1`, the Potency entry in assay [1], in assay [2], in assay [4], in assay [7] and in [5] was “inactive” in each case. Further, the Potency in [3] was 0.0132 µM (active).

As to `CON(C)C(=O)N1N=C(c2cc(F)ccc2F)S[C@]1(CCCN)c1ccccc1`, the Potency result in assay [1], in assay [2], in assay [3] and in assay [5] was “inactive” throughout. The Potency in [9] and in assay [7] was 0.001 µM (active) in each case.

As for `COc1cc([C@H]2Oc3cc([C@H]4Oc5cc(O)cc(O)c5C(=O)[C@H]4O)ccc3O[C@H]2CO)ccc1O`, the Potency is 18.7 µM (active) in assay [1], 13.2 µM (active) in [2], 14.8 µM (active) in assay [3] and 16.6 µM (active) in [4]. Besides, the Potency result in assay [5] and in assay [6] was “inactive” in each case.

As for `O=C(O)CCC=CCC[C@@H]1[C@H](N2CCCCC2)[C@@H](O)C[C@@H]1OCc1ccc(-c2ccccc2)cc1`, the Potency result in assay [1], in assay [2], in assay [3], in [4], in [5] and in assay [6] was “inactive” each time.

Turning to `O=C(O)C1=CC(O)C(O)[C@H](O)C1` (stereo partly specified), the Potency entry in [1], in [2], in assay [3], in assay [9], in assay [7] and in assay [6] was “inactive” throughout.

As for `CC=C1C2C=C(C)CC1(N)c1ccc(=O)[nH]c1C2` (stereo unspecified), the Potency result in assay [1], in assay [2], in assay [3], in assay [9], in [7] and in assay [5] was “inactive” throughout. Also, the Potency result in assay [6] is “inactive”.

Regarding `NC(N)=Nc1nc(CSCCC(N)=NS(N)(=O)=O)cs1`, the Potency result in [1], in assay [4], in assay [7], in assay [5] and in [6] was “inactive” each time. Besides, the results for the Potency in [2] and in [3] were 10.5 µM (active) and 23.5 µM (active), respectively.

Take `CNC1[C@H](O)C(O[C@@H]2C(O)C(O[C@H]3O[C@H]([C@@H](C)NC)CC[C@H]3N)[C@@H](N)C[C@H]2N)OC[C@]1(C)O` (stereo partly specified): the Potency result in assay [1], in [2], in assay [3], in assay [9], in assay [4] and in assay [5] was “inactive” in each case. In addition, the Potency entry in assay [6] was “inactive”.

Consider `C[C@H]1O[C@@H](n2cc(F)c(=O)[nH]c2=O)[C@H](O)[C@H]1O`, for which the Potency result in assay [1], in [3], in [4] and in assay [8] was “inactive” in each case. Moreover, the Potency was 14.8 µM (active) in [2], 1.32 µM (active) in assay [7] and 5.26 µM (active) in assay [6].

`CCCCCCCCCCCCCCCC(=O)O[C@H]1[C@@H](O)[C@@H](O)[C@@H]([C@H](NC(=O)[C@@H]2C[C@@H](CCC)CN2C)[C@H](C)Cl)O[C@@H]1SC`: the Potency entry in assay [1], in assay [2], in assay [3], in assay [9] and in assay [4] was “inactive” in each case. Further, the Potency in assay [6] was 8.33 µM (active).
